In paper PMC4336329 (PLoS ONE, 2015):
The campaign covered roughly 310,000 compounds. About 14,000 (4.5%) showed an effect of 50% or more. Effects have a minus sign here. Shown is part of a subset that was picked to be rich in strong results.

molecular target: human ether-à-go-go-related gene (hERG) potassium channel (human, UniProt Q12809); assay: primary screen, population patch clamp on CHO cells stably expressing hERG; higher = less effect of the substance
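Note: peak tail current of the secondary pulse compared with the same well before compound.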

Chain of human ether-à-go-go-related gene (hERG) potassium channel (Q12809 whole entry, looked up): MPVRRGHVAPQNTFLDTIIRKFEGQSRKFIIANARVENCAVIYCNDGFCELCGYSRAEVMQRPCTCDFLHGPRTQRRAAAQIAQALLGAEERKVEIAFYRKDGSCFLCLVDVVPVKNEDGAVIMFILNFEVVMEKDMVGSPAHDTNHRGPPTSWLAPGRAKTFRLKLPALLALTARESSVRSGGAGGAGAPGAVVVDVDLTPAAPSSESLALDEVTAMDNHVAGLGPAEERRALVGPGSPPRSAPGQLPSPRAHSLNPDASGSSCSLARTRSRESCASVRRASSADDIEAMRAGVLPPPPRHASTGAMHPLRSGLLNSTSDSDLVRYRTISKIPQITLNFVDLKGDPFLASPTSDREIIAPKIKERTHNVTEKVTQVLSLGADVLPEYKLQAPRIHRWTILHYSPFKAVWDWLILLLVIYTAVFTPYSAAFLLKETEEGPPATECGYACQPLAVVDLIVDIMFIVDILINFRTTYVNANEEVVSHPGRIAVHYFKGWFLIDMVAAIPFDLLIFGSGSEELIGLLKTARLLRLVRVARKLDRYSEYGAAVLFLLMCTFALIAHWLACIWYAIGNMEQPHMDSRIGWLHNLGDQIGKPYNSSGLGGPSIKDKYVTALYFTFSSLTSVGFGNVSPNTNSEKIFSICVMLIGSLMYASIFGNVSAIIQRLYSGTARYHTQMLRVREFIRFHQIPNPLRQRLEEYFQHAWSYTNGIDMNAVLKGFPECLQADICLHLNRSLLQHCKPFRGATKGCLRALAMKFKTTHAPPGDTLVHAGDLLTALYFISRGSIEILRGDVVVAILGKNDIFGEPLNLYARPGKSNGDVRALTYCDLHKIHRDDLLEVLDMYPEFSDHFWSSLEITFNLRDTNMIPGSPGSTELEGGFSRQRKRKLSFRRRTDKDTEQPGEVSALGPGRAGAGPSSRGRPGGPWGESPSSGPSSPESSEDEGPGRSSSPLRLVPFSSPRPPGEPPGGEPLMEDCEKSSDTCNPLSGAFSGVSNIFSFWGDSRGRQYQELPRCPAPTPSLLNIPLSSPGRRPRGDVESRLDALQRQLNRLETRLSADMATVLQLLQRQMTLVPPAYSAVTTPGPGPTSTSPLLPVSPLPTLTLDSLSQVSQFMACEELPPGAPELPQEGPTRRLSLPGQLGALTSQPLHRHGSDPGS

| Structure (SMILES) | hERG current change (%, negative = inhibition) at 10uM |
| --- | --- |
| CC(C)CCNC(=O)c1nn(Cc2ccccc2)c(=O)c2ccccc12 | 5.59% |
| Cc1ccc2nc(SCC(=O)N3CCN(c4ccccc4)CC3)[nH]c2c1 | 1.42% |
| CN(C)c1nc2c(N)ncnc2n1[C@H]1O[C@@H](CO)[C@H](O)[C@@H]1O | 7.28% |
| CC(CNC(=O)c1cc(COc2ccc3ncccc3c2)on1)c1ccccc1 (centres unmarked) | 9.51% |
| O=C(NCc1cccnc1)c1ccc(NC(=O)c2ccc([N+](=O)[O-])cc2)cc1 | 9.09% |
| COc1ccccc1C(=O)Nc1ccnn1C1CCN(C(=O)C2CCOC2)CC1 (centres unmarked) | -35.9% |
| O=C(Nc1cnn(Cc2ccccc2)c1)c1cc2nc(-c3ccco3)cc(C(F)(F)F)n2n1 | 7.2% |
| CNCCOc1ccccc1-c1ccccc1.O=C(O)C(=O)O | -5.68% |
| Cn1c(CNC(=O)OC(C)(C)C)nnc1SCC(=O)N1CCOCC1 | 8.91% |
| Brc1cccc(CNc2nc3ccccc3n2CCN2CCCCC2)c1 | -67.8% |
| Cc1nn(Cc2nnc(SCC(=O)Nc3cccc(C(F)(F)F)c3)n2C)c(C)c1[N+](=O)[O-] | -57.7% |
| Cc1ccc(S(=O)(=O)C2(C(=O)N3CCCCCC3)CC2)cc1 | -11.6% |
| Cc1ccn2c(=O)c(NC(=O)c3cccc4ccccc34)c(C)nc2c1 | -1.31% |
| CCN1CCN(Cc2cc(Br)ccc2O)CC1 | -22.7% |
| NCCNC(=O)c1c(NC(=O)c2ccccc2)sc2c1CCCC2 | 15.4% |
| CN(C)c1cc(-c2ccc(Cl)cc2Cl)oc(=O)c1Cl | 0.166% |
| CN(C)CCN(C(=O)c1ccc2c(c1)OCCO2)c1nc2ccc(Cl)cc2s1.Cl | -1.19% |
| Cc1ccc2nc(C)c3c(c2c1)N(c1ccc(F)cc1)CC3 | -92.2% |
| CCCCCC(=O)N1CC2(CC(c3cccc(NC(=O)CC(c4ccccc4)c4ccccc4)c3)=NO2)C[C@@H]1C(N)=O (some centres unmarked) | 11.4% |
| CC(=O)Nc1cc(C(=O)NCc2ccco2)ccc1Sc1ccc(Cl)cc1 | -35.6% |
| Oc1ccc(-c2sc(Nc3ccccc3)n[n+]2-c2ccc(F)cc2)cc1.[Cl-] | -1.63% |
| CCn1c(SCC(=O)Nc2ccccc2C)nnc1-c1ccccc1O | 1.99% |
| c1ccc(-c2nnc(OCc3cccnc3)c3ccccc23)cc1 | -83.2% |

| Structure (SMILES) | hERG current change (%, negative = inhibition) at 10uM |
| --- | --- |
| CN(C)C=O.NS(=O)(=O)c1cccc(NC(=O)CSc2nc3nc(-c4cccs4)cc(C(F)(F)F)c3c(=O)[nH]2)c1 | 7.85% |
| CC(NC(=O)c1ccc(N(C)C)c([N+](=O)[O-])c1)c1ccc(-n2ccnc2)cc1 (centres unmarked) | -62.9% |
| O=C(Nc1c(C(=O)N2CCN(c3ccccn3)CC2)oc2ccccc12)c1ccc([N+](=O)[O-])cc1 | -51% |
| O=S(=O)(NC(=S)NC1CCCCC1)c1ccc(Br)cc1 | 9.58% |
| COc1ccccc1NC(=O)c1ccc(NC(=O)COC(=O)CC(NC(=O)c2ccccc2Cl)c2ccccc2)cc1 (centres unmarked) | 6.73% |
| COc1cc(C(=O)Nc2ccc(C(=O)c3cccs3)cc2)cc(OC)c1OC | -10.1% |
| O=C(Nc1ccnn1C1CCN(Cc2ccccc2)CC1)c1ccccc1Cl | -76.1% |
| COc1cccc(CNC(=O)CCCn2ncn3c(cc4occc43)c2=O)c1 | -42.9% |
| COc1ccc(C(=O)N/N=C(\Cc2ncc[nH]2)c2ccccc2)cc1 | 2.43% |
| COCCSc1nnc(NS(=O)(=O)c2ccc(F)cc2)s1 | 3.84% |
| COc1ccc(-c2cc(C(=O)NCCCN3CCOCC3)c3ccccc3n2)cc1OC | -7.5% |
| O=C(NNC(=O)C1CC=CCC1C(=O)O)c1cccs1 (centres unmarked) | 16.2% |
| CC(C)(C)c1ccc(-c2n[nH]c(=S)n2C2CCCC2)cc1 | 4.01% |
| Cc1ccc[n+](CC(=O)Nc2cccc(Cl)c2)c1.[Cl-] | 18.4% |
| Cc1nnn(C23CC4CC(CC(C4)C2)C3)n1 | 7.98% |
| Cc1ccc(-c2nc(C(=O)NCCCN3CCOCC3)cc3c2[nH]c2ccccc23)cc1 | -15% |
| COc1ccc(NC(=O)CC2Oc3ccc(C)cc3NC2=O)cc1 (centres unmarked) | 11.3% |
| O=C(O)Cc1ccc(NC(=O)C2CC=CCC2C(=O)O)cc1 (centres unmarked) | 23.7% |
| Cc1noc(/C=C/N(C)C)c1S(=O)(=O)N1CCCC(C(=O)N2CCc3ccccc32)C1 (centres unmarked) | 13% |
| CN(C)CCCN(C(=O)C1COc2ccccc2O1)c1nc2ccc(F)cc2s1.Cl (centres unmarked) | -75.4% |
| COc1cc(NC(=O)c2cccc(Br)c2)nc(OC)n1 | 3.34% |
| O=C(NCC1CC1)c1onc(CSc2ccc(F)cc2)c1C(=O)NCC1CC1 | -51.6% |
| O=Cc1c(Sc2ccccc2)nc2ccccn2c1=O | -0.892% |

| Structure (SMILES) | hERG current change (%, negative = inhibition) at 10uM |
| --- | --- |
| O=C1CN(C(=O)COc2ccc(Cl)cc2Cl)c2ccccc2N1 | 14.2% |
| O=C(O)CSc1sc(=S)sc1SCC(=O)O | 13.7% |
| CCN1CCN(C(c2ccccc2)c2nnnn2Cc2ccc3c(c2)OCO3)CC1.Cl (centres unmarked) | -39.1% |
| CCCCC[C@H]1CN(Cc2ccc(OC)cc2)C(=O)[C@@H]1CC(=O)NCc1ccccc1 | -38.6% |
| CN(C)S(=O)(=O)N1CCC(c2ccc(F)cc2)C(COc2ccc3c(c2)OCO3)C1 (centres unmarked) | 10.2% |
| COc1ccc2cc(C(=O)C3CCCN(C(=O)c4sc(C)nc4C)C3)ccc2c1 (centres unmarked) | -22.8% |
| CNc1nc(NCCOC23CC4CC(CC(C4)C2)C3)nc(OCC(F)(F)F)n1 | 8.55% |
| COc1cc(/C=C/C(=O)OCC(=O)NCC(=O)Nc2cccc(C)c2C)ccc1OC(F)F | -25.7% |
| COc1ccc(NC(=O)c2ccc(-c3csc(C)n3)cc2)cc1 | 18.5% |
| COc1ccc(-c2nc(CC(=O)O)cs2)cc1 | 6.7% |
| O=C(OCC(=O)N1CCCCCC1)c1ccc([N+](=O)[O-])cc1Cl | 8.47% |
| CCOc1ccc(/C(O)=C2/C(=O)C(=O)N(CCN(CC)CC)C2c2ccco2)cc1 (centres unmarked) | -10% |
| CCOC(=O)c1[nH]ncc1CN1CCCC(C(=O)c2cccc(Cl)c2)C1 (centres unmarked) | -22.6% |
| O=C(c1ccc([N+](=O)[O-])cc1)N1CCCC1 | 4.5% |
| CCn1c(=O)c(C(=O)CN(C)Cc2cccc(OC)c2OC)c(N)n(Cc2ccccc2)c1=O | -50.3% |
| Nc1ncc([N+](=O)[O-])c(Oc2ccccc2F)n1 | 24.7% |
| CC(C)CNC(=O)C(=O)NCCCN1CCOCC1 | -61.6% |
| Cc1ccc(Cc2c(C)c(C#N)c3[nH]c4ccccc4n3c2=O)cc1 | 11.4% |
| COc1ccc(C2=NCC(=O)N(CC(=O)NCc3ccco3)c3sc4c(c32)CCCC4)cc1 | -35.7% |
| O=C(c1ccc2nc(N3CCOCC3)sc2c1)N1CCC(Cc2ccccc2)CC1 | -63.2% |
| CC(C)C[C@H]1CN=C(Nc2ccccc2)N1CC1CCC(C(C)(C)C)CC1 (some centres unmarked) | -78.3% |
| Cc1nc(SCC(=O)NC(=O)NC(C)(C)C)nc(C)c1C | -8.95% |
| CCOc1ccc(N(C)Cc2cc(=O)oc3ccc(OCC)cc23)cc1 | -1.17% |

| Structure (SMILES) | hERG current change (%, negative = inhibition) at 10uM |
| --- | --- |
| O=C(C1=C[C@@H](C2CCCCC2)C[C@@H](OCc2ccc(CO)cc2)O1)N1CCN(Cc2ccc3c(c2)OCO3)CC1 | 4.46% |
| Cc1ccc(C2CC(c3ccccc3)n3ncnc3N2)cc1 (centres unmarked) | -1.18% |
| CC1(C)CC(=O)C=C(NCCO)C1 | -0.4% |
| CC(C)(Oc1ccc(CCNC(=O)c2ccc(-c3ccccc3)o2)cc1)C(=O)O | 14% |
| COc1ccc(NC2c3ccccc3C(=O)N2Cc2ccc3c(c2)OCO3)cc1 (centres unmarked) | -17.7% |
| C=CCN=C(C)C1=C(O)CCC1=O | 16.5% |
| CCOC(=O)CC1C(=O)NCCN1C(=O)c1ccc(C)cc1 (centres unmarked) | 14.9% |
| CC(=O)Nc1ccc(N=Nc2ccccc2)cc1 | 8.44% |
| CC1CCN(C(=O)c2ccc(-n3cnnn3)cc2)CC1 | -72.1% |
| CCC(C)N(C)Cc1cccc(C2(O)CCN(S(=O)(=O)c3ccc(F)cc3)CC2)c1 (centres unmarked) | -69.3% |
| O=C(COc1ncnc2ccccc12)NCCc1ccc(F)cc1 | -6.11% |
| CN1C[C@@H]2C(c3ccccc3)C3(c4ccc(C#N)cc4)CC2(C3)[C@H]1c1ccccc1 (some centres unmarked) | -32.5% |
| OC(CCN1CCCCC1)c1ccc(-c2ccccc2)cc1 (centres unmarked) | -56.4% |
| Cc1cc(C(=O)NCc2ccco2)sc1C | 16.2% |
| COc1ccc(F)cc1S(=O)(=O)NCC(c1ccc2c(c1)OCO2)N1CCN(C)CC1 (centres unmarked) | -45.6% |
| Cc1ccc(C(=O)N2CCN(c3cnn(C)c(=O)c3Cl)CC2)cc1 | -31.1% |
| CC(C)(c1ccccc1)c1ccc(OCC(O)CNC2CCN(Cc3ccccc3)CC2)cc1.O=C(O)C(=O)O (centres unmarked) | -72.8% |
| Cc1ccccc1C(=O)Nc1ccnn1C1CCN(Cc2cccnc2)CC1 | -77.4% |
| COC(=O)c1cc2nc(-c3ccccc3)cc(C(F)(F)F)n2n1 | 19.7% |
| CCN(CC(=O)NCc1cccs1)S(=O)(=O)c1ccc([N+](=O)[O-])cc1 | -68.2% |
| CCN(CC(=O)Nc1c(F)cccc1F)C(=O)CCOc1ccc(C)cc1 | -2.71% |
| CN1CCN(CP(=O)(N2CCOCC2)N2CCOCC2)CC1 | 1.13% |
| CC(C)N1CCC(N2CCN(Cc3ccc(-c4ccccc4Cl)o3)CC2CCO)CC1 (centres unmarked) | -66.6% |
